From PubChem
Cruzain Triton = qHTS Assay for Promiscuous and Specific Inhibitors of Cruzain (with detergent); Cruzipain (Trypanosoma cruzi), P25779; purified cruzain, Z-FR-AMC fluorescence, 0.01% Triton; 0.43% of 200,000 active; Potency, µM, actives largely listed as inhibitors; also: nearly all actives have a fitted effect of over 40% in size
Target sequence (P25779 123-467 limits assumed): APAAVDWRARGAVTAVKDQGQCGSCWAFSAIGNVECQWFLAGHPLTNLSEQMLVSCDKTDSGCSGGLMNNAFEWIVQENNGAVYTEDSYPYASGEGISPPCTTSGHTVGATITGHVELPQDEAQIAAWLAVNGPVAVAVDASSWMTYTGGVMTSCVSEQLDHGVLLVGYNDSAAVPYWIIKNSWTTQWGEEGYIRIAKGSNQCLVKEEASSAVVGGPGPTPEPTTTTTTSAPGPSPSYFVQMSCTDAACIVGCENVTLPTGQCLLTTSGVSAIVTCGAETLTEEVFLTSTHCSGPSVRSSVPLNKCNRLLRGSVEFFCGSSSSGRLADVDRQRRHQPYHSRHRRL
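Cysteine protease activity tested under reducing, mildly acidic conditions (100 mM sodium acetate pH 5.5, 5 mM DTT) plus 0.01% Triton X-100. Cruzain 1.5 nM; substrate Z-FR-AMC 2 uM; 15 min compound preincubation at room temperature.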
NS1 function inh = qHTS Assay for Inhibitors of Influenza NS1 Protein Function. Potency, µM (top dose mostly 46.1 µM). AID 2326, 2010. 0.4% of 270,000 active; calls by dose curve; also: actives are rising curves; nearly all actives have a fitted effect of over 50% in size
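S. cerevisiae expressing influenza A NS1, grown in glucose, washed, then diluted 1:100 into pH 6.0 -URA galactose medium with 23 nl compound. Growth recovery read as OD600; NS1-free strain serves as control.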
Cruzain noTriton = qHTS Assay for Promiscuous and Specific Inhibitors of Cruzain (without detergent). 2.3% of 200,000 active. Cruzipain (Trypanosoma cruzi), P25779. purified cruzain, Z-FR-AMC fluorescence, no detergent. Potency, µM, actives largely listed as inhibitors; also: nearly all actives have a fitted effect of over 40% in size
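Detergent-free condition (0.00005% Triton X-100) in acetate buffer pH 5.5 with DTT. 1.5 nM enzyme and compound were pre-mixed 15 min, then 2 uM Z-FR-AMC substrate added; reaction progress from fluorescence change between first and third reads (60 s).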
Hits are given with their value; n = inactive; u = inconclusive; x = no result given. Shown is part of a subset that was picked to be rich in hits. Unless noted, calls follow the shape of the dose curve; as a rule, active = well fitted curve in the direction sought with a large enough effect; inconclusive = small, poorly fitted or top-dose-only effect, or another doubt; inactive = no such curve, though single readings can be large; an effect the other way counts as inactive or inconclusive.

SMILES	Cruzain Triton	NS1 function inh	Cruzain noTriton
CCc1c(C)sc(NC(=O)c2cc(-c3ccc(O)cc3)on2)c1C#N	n	n	7.9µM
Cc1ccc(NC(=O)Nc2nc(-c3ccc(C)s3)cs2)cc1	n	n	25µM
NC(=O)c1ccc(NC(=O)CSc2nncn2-c2ccccc2)cc1	x	n	x
CCOC(=O)c1cnc(-n2nc(C)cc2C)nc1NNc1nc(-c2ccccc2)cc(-c2ccccc2)n1	n	u	20µM
CCOC(=O)C(=O)C1(C(=O)OCC)Oc2cc(OC)cc(OC)c2C(=O)C1c1ccccc1 (stereo not given)	n	x	n
CC(C)CCNc1nc(-c2ccco2)c2c(c1C#N)CCCC2	u	n	u
CCN1CCN(CCCNC(=O)Cn2nc(C)n3c(cc4c(OC)cccc43)c2=O)CC1	n	x	n
CCOC(=O)C(NC(=O)N1CCCCC1)(c1ccccc1)C(F)(F)F (stereo not given)	n	n	n
CC(=O)Oc1ccc(/C=C/C(=O)CC2OC(Oc3cc(OC(C)=O)c4c(c3)O[C@@H](c3ccc(OC(C)=O)cc3)CC4=O)C(OC(C)=O)C(OC(C)=O)C2OC(C)=O)cc1 (stereo not given in full)	n	x	n
Cc1ccc(OCc2nnc(SCC(=O)Nc3nccs3)n2-c2ccccc2)cc1C	n	n	n
O=C(Nc1nnc(Cc2ccccc2)s1)c1ccccc1	x	n	x
O=C(COC(=O)CNC(=O)c1ccc(Cl)cc1)Nc1ncc(C(F)(F)F)cc1Cl	7.9µM	n	4µM
CS(=O)(=O)Oc1ccccc1/C=C1/N=C(c2ccc(F)cc2)OC1=O	14µM	n	16µM
COC(=O)c1sc(NC(=O)c2cc(-c3ccccc3)nc3ccccc23)c(C#N)c1C	n	n	n
Cc1cc(C(=O)CSc2nc3ccccc3[nH]2)c(C)n1Cc1ccco1	n	n	25µM
COC(=O)c1ccc(C(C(=O)NC2CCCCC2)N(Cc2ccc(F)cc2)C(=O)Cc2cccs2)cc1 (stereo not given)	n	n	n
Cc1ccc(C2=N/C(=C\c3c(C)nn(-c4ccccc4)c3N3CCCC3)C(=O)O2)cc1	1µM	n	1.6µM
CCc1cc2cc3c(cc2nc1SCC(=O)Nc1nccs1)OCO3	n	n	20µM
Cc1ccccc1CN1C(=O)C2(c3ccccc31)N(c1ccccc1)C(=O)CS2(=O)=O (stereo not given)	n	x	n
Cc1ccc(S(=O)(=O)c2cc(OC(=O)c3ccco3)ccc2OC(=O)c2ccco2)cc1	n	n	n
O=C(c1ccco1)N1CCC2(CCCN(c3ncccn3)C2)CC1	n	x	n
Cc1ccc(Cc2cnc(NC(=O)/C(C#N)=C/c3ccc(-c4ccccc4[N+](=O)[O-])o3)s2)cc1	n	n	10µM
O=C(Nc1nc2c(s1)CCCC2)c1cc(-c2ccccc2)nc2ccccc12	n	n	20µM
CS(=O)(=O)N1CCC[C@@]2(CCN(c3ncccn3)C2)C1	n	x	n
Cc1ccsc1C(=O)OCC(=O)Nc1ccc(Cl)cc1C(F)(F)F	n	n	n
SMILES	Cruzain Triton	NS1 function inh	Cruzain noTriton
CCCCNC(=O)CC1Nc2ccccc2NC1=O (stereo not given)	n	n	n
NC(=O)CC[C@H](NC(=O)c1ccc(F)cc1)C(=O)OCC(=O)NCc1ccc(F)cc1	x	n	x
CCc1ccccc1NC(=O)Cn1nnc(C(=O)NCc2ccco2)c1N	n	x	n
O=C1S/C(=C/c2ccccc2)C(=O)N1CC(O)Cn1c2ccccc2c2ccccc21 (stereo not given)	n	n	n
Cc1cccc(Cn2c(CNS(=O)(=O)c3ccc4c(c3)CCCC4)nc3cccnc32)c1	n	x	n
CC(C)(C)OC(=O)N[C@@H](Cc1ccccc1)c1nnc(SCC(=O)c2ccc(Cl)cc2)o1	n	n	u
Cn1c(=O)c2c(nc(N/N=C/c3ccc(OC(=O)c4ccco4)cc3)n2Cc2ccccc2Cl)n(C)c1=O	u	n	32µM
COc1ccc(CNc2nc(-c3ccoc3)nc3ccccc23)c(OC)c1	n	x	16µM
COc1cccc(CN2c3ccccc3-c3nc(SCC(=O)Nc4cccc(C)c4)ncc3S2(=O)=O)c1	n	x	u
CC(C)(C)c1nc(SCC(=O)Nc2nc3c(s2)CCCC3)c2ccccc2n1	n	n	u
C[C@@H]1CC2(OC3C[C@@]4(C)C5=CC[C@H]6C(C)(C)C(O[C@@H]7OC[C@@H](O)[C@H](O)[C@H]7O)CC[C@@]67C[C@@]57CC[C@]4(C)C31)OC(O)C1(C)OC21 (stereo not given in full)	n	x	u
Cc1ccc(CN2CCSc3ccc(C(=O)Nc4ccc(C)cc4)cc32)cc1	n	x	10µM
CN(C)S(=O)(=O)c1cccc(-c2nn(-c3ccccc3)cc2/C=C(\C#N)c2nc3ccccc3[nH]2)c1	n	n	u
COC(=O)/C=C1\SC(=NC(=O)c2cccc(Cl)c2)NC1=O	14µM	n	n
CCc1ccc(Nc2cc(C)nc3nc(Cc4ccc(Cl)cc4)nn23)cc1	n	x	n
Cc1ccc(C(C)C)c(OCC(=O)N/N=C2\CC(=O)CC(C)(C)C2)c1	x	n	x
COc1ccc(-c2cc(C(=O)Nc3cccc(C(C)=O)c3)no2)cc1	n	n	20µM
O=C(CSc1ccccc1)Nc1nnc(COc2ccc(Cl)cc2)s1	n	n	n
O=C1OC(/C=C/c2ccccc2)=NC/1=C/C=C/c1ccccc1	5.01µM	n	u
COc1ccc(C(=O)COC(=O)CNC(=O)c2cccc(OC(F)F)c2)cc1	x	n	x
Cc1cccc(NC(=O)c2cn(-c3ccccc3)nc2-c2ccccc2)c1C	n	x	n
O=C(Nc1ccc2c(c1)OCO2)c1cc(-c2cccnc2)nc2ccccc12	x	n	x
Cc1cc(OCc2ccc(C(=O)n3cccn3)o2)ccc1Cl	7.94µM	n	u
C=C(C)C(O)/C=C/c1ccc(Br)cc1 (stereo not given)	n	x	n
O=C(NCCc1nc2ccccc2[nH]1)c1ccc(F)cc1	u	n	1.26µM
SMILES	Cruzain Triton	NS1 function inh	Cruzain noTriton
Oc1csc(Cc2nc(-c3ccc4ccccc4c3)cs2)n1	n	n	u
CCOc1ccccc1Nc1nc(-c2sc(NC(=O)c3cccc(Cl)c3)nc2C)cs1	n	n	6.3µM
CCc1ccc(C(=O)COC(=O)C(CCSC)NC(=O)c2ccccc2)cc1 (stereo not given)	n	n	n
COc1ccc(CNC(=O)CCc2c(C)nc3nc(CNC(=O)OC(C)(C)C)nn3c2C)cc1	n	x	n
CN(CCC(=O)O)C1=Nc2ccc(Cl)cc2C(c2ccccc2)=[N+]([O-])C1	n	n	n
O=C(Oc1ccc([N+](=O)[O-])cc1)c1cccnc1	n	n	n
CCNc1nc(-c2cc(C)n(Cc3ccco3)c2C)cs1	x	n	x
O=C(Nc1ccc(Cl)cc1)[C@@H]1[C@@H]2C(=O)N(c3ccc(Cl)cc3Cl)C(=O)[C@@H]2[C@H]2C=CC=NN21	n	n	16µM
COc1ccc(C2=NS(=O)(=O)N(C)C(C(=O)Nc3ccc(OC(F)(F)F)cc3)=C2)cc1	n	x	10µM
CCOc1ccc(-c2nc(SCC(=O)c3ccccc3)n[nH]2)cc1	n	x	u
Cc1cccc(C(=O)Nc2sc3c(c2C(=O)NCc2ccco2)CCCC3)c1	n	x	n
CCOc1ccc(N(CC(=O)Nc2ccc(OC)cc2)S(=O)(=O)c2ccc(Cl)cc2)cc1	n	x	n
Cc1ccc(C(=O)NCC(=O)OCC(=O)Nc2cc(C)c(C)cc2[N+](=O)[O-])cc1	8.9µM	n	10µM
CCOc1ccc(NC(=O)c2oc3ccccc3c2NC(=O)C(C)Oc2ccccc2)cc1 (stereo not given)	n	x	32µM
O=C(Nc1ccc(NC(=O)c2cccs2)cc1)c1ccc(Cl)cc1	n	x	n
CCC1=Nc2cc(C(=O)NCc3ccccc3OC)ccc2Sc2ccc(Cl)cc21	n	x	31.6µM
Cc1ccc(-c2cc(C(=O)Nc3ccc4c(c3)OCCO4)c3ccccc3n2)cc1	n	n	10µM
